Assay results: PubChem BioAssay AID504652 (National Center for Advancing Translational Sciences (NCATS), 2011)
Screen size: about 360,000 compounds; about 11,000 (3.1%) were called active. The sample holds actives, similar compounds and a random draw of the others, so the mix is not that of the screen. Cut-off read from the data, not from the text of the source: active = activity change below about -30%; inactive = the rest.

biological target: D(1A) dopamine receptor (Homo sapiens) (UniProt P21728); assay: Antagonist of Human D 1 Dopamine Receptor: qHTS; settings: HEK293 TREx D1 cells, calcium flux, dopamine EC80; at 10 µM; stronger effect = lower value
Summary of the method: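 Tetracycline-induced HEK293 Trex D1 cells, force-coupled to calcium, dye-loaded; compounds added and read 180 s, then EC80 dopamine added and calcium flux tracked kinetically another 180 s.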
% is set by controls: 0 for no effect and ±100 for the full control effect.

Sequence of D(1A) dopamine receptor (Homo sapiens) (P21728 whole entry, looked up): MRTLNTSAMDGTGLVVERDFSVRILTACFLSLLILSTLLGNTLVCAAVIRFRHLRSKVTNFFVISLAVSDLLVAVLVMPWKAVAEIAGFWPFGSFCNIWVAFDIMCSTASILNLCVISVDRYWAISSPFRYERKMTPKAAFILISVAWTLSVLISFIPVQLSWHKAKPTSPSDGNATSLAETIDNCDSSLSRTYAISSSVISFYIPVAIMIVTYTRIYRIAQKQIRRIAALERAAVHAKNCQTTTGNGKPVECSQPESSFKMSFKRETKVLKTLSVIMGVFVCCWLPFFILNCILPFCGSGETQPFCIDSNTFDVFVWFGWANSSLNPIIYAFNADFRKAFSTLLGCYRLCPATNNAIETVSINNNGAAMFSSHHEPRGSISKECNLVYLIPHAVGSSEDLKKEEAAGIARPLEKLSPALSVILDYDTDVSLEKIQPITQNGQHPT

Compound | activity change, negative = inhibition
Cc1cccc(N(C)C(=O)CS(=O)(=O)c2cccc3nsnc23)c1 | 9.37% (inactive)
Cc1ccc(Cl)cc1-c1ccc(/C=N/n2cnnc2)o1 | -37.1% (active)
CCCCn1cc(S(=O)(=O)c2ccc(OCC)cc2)c(=O)c2cc(OC)c(OC)cc21 | 4.22% (inactive)
CCOc1ccc(C(=O)NC(=S)Nc2ccc(NC(=O)C(C)C)cc2)cc1[N+](=O)[O-] | -38.8% (active)
COc1ccc(NC(=O)c2cc3cc(C)ccc3n2C)cc1 | 7.2% (inactive)
Cc1nc(NC2=NC(C(=O)Nc3ccc(Cl)cc3)CC(=O)N2)nc2ccccc12 (stereo not given) | -50.2% (active)
Cc1ccc(S(=O)(=O)NC(N)=NCCC[C@@H](NC(=O)CNC(=O)c2ccccc2)C(=O)Nc2cc(C(F)(F)F)ccc2Cl)cc1 | 4.94% (inactive)
COc1cccc(Cn2cc(/C=N/NC(=O)c3cc(O)cc(O)c3)c3ccccc32)c1 | 3.21% (inactive)
COC(=O)c1sc2ncccc2c1-n1c(C)ccc1C | 1.1% (inactive)
Cc1ccc(C)c(N2CCN(S(=O)(=O)c3ccc4c(c3)C(C(C)C)C(=O)N4)CC2)c1 (stereo not given) | -23.5% (inactive)
C=Cc1ccc(Cn2c(C(=O)OC)cc3sc(C)cc32)cc1 | 21.5% (inactive)
Nc1nc(NC(=O)/C=C/c2ccccc2)nn1-c1ccccc1 | -60.9% (active)
O=C(CC1NCCNC1=O)Nc1ccc(Oc2ccccc2)cc1 (stereo not given) | 1.7% (inactive)
CC(C)(C)C(=O)/C(C#N)=C/c1ccc(O)cc1 | -33.6% (active)
Cc1ccc(C2CCN(C(=O)c3cnn(-c4ccccc4Cl)c3C3CCN(C(=O)OC(C)(C)C)CC3)C2)cc1 (stereo not given) | 6.31% (inactive)
CCNC(=O)N1CCNC(=O)C1CC(=O)Nc1ccc(C(=O)OCC)cc1 (stereo not given) | 11.7% (inactive)
C[C@H](NC(=O)C1CC(=O)N(c2ccc3c(c2)OCCO3)C1)C(=O)N1CCC(C(=O)O)CC1 (stereo not given in full) | 9.3% (inactive)
Cc1cccc(C)c1-n1ncc(C(=O)NCCCN2CCCCC2)c1C1CCN(C(=O)OC(C)(C)C)CC1 | 40.2% (inactive)
CCc1ccc(C(=O)CC2(O)C(=O)N(CCc3ccccc3)c3ccc(Br)cc32)cc1 (stereo not given) | 6.36% (inactive)
Cc1ccc2cccc(OCCCOc3ccccc3CO)c2n1 | -71.7% (active)
CC(=O)Nc1ccc(S(=O)(=O)Oc2ccc(Br)cc2C(=S)N2CCOCC2)cc1 | 0.681% (inactive)
COc1ccc(OCC(=O)Nc2ccc(N3CCC(C)CC3)cc2)cc1 | -33.3% (active)
Cc1nn(Cc2ccc(C(=O)N3N=C(C(F)F)CC3(O)C(F)F)cc2)c(C)c1[N+](=O)[O-] (stereo not given) | -31.2% (active)

Compound | activity change, negative = inhibition
O=c1c2ccccc2[nH]c(=S)n1CCN1CCC(=C(c2ccc(F)cc2)c2ccc(F)cc2)CC1 | -22.1% (inactive)
CC(C)c1ccc(NC(=O)Cn2c3ncccc3c(=O)n2-c2ccccc2)cc1 | -16.2% (inactive)
COc1ccc2cc(C(=O)NCC3CCCO3)[nH]c2c1 (stereo not given) | -7.79% (inactive)
O=C(COC(=O)c1cnc(Cl)c(Cl)c1)NCc1ccco1 | -8.31% (inactive)
CC1=NN(C(=O)CCc2ccccc2O)C(O)(C(F)(F)F)C1 (stereo not given) | 12.3% (inactive)
CC(C)(C)OC(=O)N1CCC(c2c(C(=O)N3CCN(c4cccc(Cl)c4)CC3)cnn2-c2cccc(Cl)c2)CC1 | -2.09% (inactive)
Fc1cccc(-n2ncc3c2ncn2nc(-c4ccccc4Cl)nc32)c1 | -8.03% (inactive)
CC(CNC(=O)c1nnc(Cc2cccc(F)c2)o1)c1ccccc1 (stereo not given) | 0.636% (inactive)
Cc1ccc(-c2nc3ccccn3c2Nc2c(C)cccc2C)o1 | -2.58% (inactive)
Cc1ccc(C)c(CN2C(=O)c3ccccc3S(=O)c3ccc(C(=O)N4CCOCC4)cc32)c1 (stereo not given) | 1.36% (inactive)
CSCCC(NC(=O)c1ccccc1)C(=O)N1CCCCCCC1 (stereo not given) | -32.7% (active)
Cc1ccc(C(=O)N/C(=C/c2cccs2)C(=O)N2CCCCC2)cc1 | -1.28% (inactive)
CCN(c1ccccc1)S(=O)(=O)c1cc(C(=O)NCc2ccccn2)ccc1C | -89.3% (active)
COc1ccc(C2Sc3ccccc3NC3=C2C(=O)c2ccccc23)c(OC)c1OC (stereo not given) | -5.17% (inactive)
COc1ccc(Cn2ccn(CC(=O)Nc3cc(C)ccc3C)c(=O)c2=O)cc1 | 10.1% (inactive)
COc1cccc(N2CCN(S(=O)(=O)c3ccc4c(c3)CCCN4C(C)=O)CC2)c1 | -35.4% (active)
Cc1cccc(NC(=O)CSc2nc3c([nH]c4ccccc43)c(=O)n2-c2cc(C)cc(C)c2)c1 | 23.9% (inactive)
Cc1ccc(C(=O)Cn2cccn2)cc1 | -6.01% (inactive)
CCc1cccc(NC(=O)CSc2nccn2C)c1 | 6.16% (inactive)
CCOC(=O)c1nnn2c1nc(N1CCN(c3ccccc3)CC1)c1ccccc12 | -35.4% (active)
CCN1CCN(Cc2c(O)ccc3oc(C)c(C(=O)Nc4ccc(C)cc4C)c23)CC1 | 7.06% (inactive)
Cc1oc2ccc(O)c(CN3CCC(C)CC3)c2c1C(=O)Nc1ccccc1 | 7.02% (inactive)
Cc1ccc2c(=O)cc(C(=O)Nc3sc4c(c3C(=O)NCc3cccnc3)CCCC4)oc2c1 | -10.7% (inactive)

Compound | activity change, negative = inhibition
CCOc1ccc(CNC(=O)c2ccc(CS(=O)c3ccccc3)o2)cc1 (stereo not given) | -7.56% (inactive)
CCCc1ccc(OCc2ccc(C(=O)N/N=C/c3cccc([N+](=O)[O-])c3)o2)c(OC)c1 | -9.05% (inactive)
COc1ccccc1NC(=O)c1oc2ccccc2c1NC(=O)COc1ccccc1OC | -10.7% (inactive)
COc1ccc(Nc2cc(C(=O)NCCCN(C)c3ccccc3)c3ccccc3n2)c(OC)c1 | -3.52% (inactive)
CCOC(=O)c1ccccc1NC(=O)CCc1c(C)nc2c(c1C)c(=O)n(C)c(=O)n2C | 4.81% (inactive)
COc1ccc(NC(=O)CC(NC(C)c2ccccc2)C(=O)O)cc1 (stereo not given) | -21.7% (inactive)
O=S(=O)(c1ccccc1)c1nc(-c2ccccc2)oc1NCCCN1CCOCC1 | -15% (inactive)
Cc1ccccc1CN1CCC(CNC(=O)c2c(C)oc3ncnc(N4CCCCC4)c23)CC1 | -6.32% (inactive)
COc1ccc2c(c1)Cc1sc(NC(=O)c3ccccc3Br)nc1-2 | 6.21% (inactive)
Cc1ccc2c(c1)-c1c(cnn1CC(=O)Nc1ccccc1C#N)CO2 | 23.7% (inactive)
COc1ccc(C2NC(=O)N(C)C3=C2C(=O)N(c2ccc(C(=O)O)cc2)C3)cc1 (stereo not given) | -10.6% (inactive)
COc1ccc(Cl)cc1NC(=O)CCn1c(=O)c2cccn2c2ccccc21 | -35% (active)
Fc1ccccc1CNC(=S)Nc1ccc(Cl)cc1 | -38.1% (active)
Cc1ccc(N(C(=O)Cc2cccs2)C(C(=O)NCC2CCCO2)c2ccncc2)cc1 (stereo not given) | -0.595% (inactive)
O=C(Nc1ccc(Cl)cc1)OCc1cc(-c2ccccc2)on1 | -17% (inactive)
CCc1ccc(NC(=O)c2cc(S(=O)(=O)NC3CCCCCC3)ccc2F)cc1 | 1.8% (inactive)
CCOc1cc(NC(=S)NCCCN(C)C)c(OCC)cc1NC(=O)C1CC1 | -3.38% (inactive)
CCOc1ccccc1OCCCNCc1ccccc1 | -23.9% (inactive)
CCS(=O)(=O)n1nc(-c2ccccc2)nc1SCc1ccccc1 | -30.7% (active)
CC(C)Sc1ncnc2c1cnn2-c1ccccc1 | 11.9% (inactive)
Cc1ccc(N2CC(C(=O)Nc3ccc(N(C)C)cc3)CC2=O)cc1Cl (stereo not given) | 2.7% (inactive)
CCCNC(=O)C1CCN(c2nc3ccc(C)cc3[nH]2)CC1 | 2.03% (inactive)
COc1cc(NS(=O)(=O)c2ccc(NC(=O)CN3C(=O)c4ccccc4C3=O)cc2)ncn1 | 11.7% (inactive)

Compound | activity change, negative = inhibition
CC1Cc2ccccc2N1C(=O)CSc1nnc(C2CC2)n1C (stereo not given) | -45.3% (active)
CCOc1ccc(CNC(=O)C2CCN(c3nnc(-n4cccc4CNc4ccc(C)cc4)s3)CC2)cc1OC | 4.12% (inactive)
Cc1nc2ccn(Cc3cccs3)c(=O)c2cc1C(=O)NCc1ccc(Cl)cc1 | -27.7% (inactive)
CNc1ccc(NC(C)=O)cc1[N+](=O)[O-] | -1.26% (inactive)
O=C(Cn1c(=O)nc(-c2ccccc2)c2cc(Cl)ccc21)NCc1ccc(Cl)cc1 | 7.3% (inactive)
O=C(Nc1ccc(C(=O)OCc2cc(=O)n3nc(C4CC4)sc3n2)cc1)c1ccc(F)cc1 | 4.99% (inactive)
COc1ccc(C2C(C#N)=C(/N=C/N3CCOCC3)OC3=C2C(=O)CC(C)(C)C3)cc1OC (stereo not given) | 4.71% (inactive)
Cc1ccc2c(=O)c(C(=O)c3ccc(F)cc3)cn(CC(=O)NC3CCCCC3)c2n1 | -3.19% (inactive)
CC(=O)N1CCc2cc(S(=O)(=O)NC(Cc3ccccc3)C(=O)NCc3ccc(C)cc3)ccc21 (stereo not given) | 7.72% (inactive)
COc1ccc(CNC(=O)CC2Oc3ccc(C)cc3NC2=O)cc1 (stereo not given) | 14% (inactive)
CC(C)c1ccc(C2CC(=O)N3CN(C4CCCCC4)CSC3=C2C#N)cc1 (stereo not given) | -4.95% (inactive)
CCOc1ccc(NC(=O)CCC(=O)N2CC(C)Oc3ccc(C)cc32)cc1 (stereo not given) | -0.916% (inactive)
Cc1ccc(CCNC(=O)C2CCN(c3nnc(-n4cccc4CNc4ccc(C)cc4)s3)CC2)cc1 | -30% (active)
O=C(CSc1cn(CC(=O)N2CCOCC2)c2ccccc12)Nc1ccccc1 | 11.6% (inactive)
CSc1ccc(CCNC(=O)c2cnn(-c3ccccc3)c2-n2cccc2)cc1 | 1.42% (inactive)
Cc1ccc2[nH]cc(CCNC(=O)C3CCCCC3)c2c1 | -23.8% (inactive)
COc1ccc(CN(C)C(=O)Cc2ccsc2)c(OC)c1OC | -6.5% (inactive)
CN1CCN(S(=O)(=O)c2ccc(NC(=O)C3CCCO3)cc2)CC1 (stereo not given) | -2.7% (inactive)
Cc1cccc(Cn2c(=O)n(CCC(=O)NCCc3ccc(Cl)cc3)c(=O)c3sccc32)c1 | -1.13% (inactive)
Cc1ccccc1OCC(=O)Nc1ccc(N2CCN(C(=O)C(C)C)CC2)c(Cl)c1 | -31% (active)
CC(C)c1ccc(NC(=S)NC2CC3C=CC2C3)cc1 (stereo not given) | -34.1% (active)
